According to PubChem BioAssay (Tox21):
Records with an inconclusive call do not appear. Activity calls are given as the source filed them. Unless noted, calls follow the shape of the dose curve; as a rule, active = well fitted curve in the direction sought with a large enough effect in the repeat runs; inconclusive = weak or mixed curves; inactive = no such curve, though single readings can be large; an effect the other way counts as inactive or inconclusive.

Legend:
[1] = qHTS assay to test for compound auto fluorescence at 535 nm (green) in HEK293 cells (AID 720680)
[2] = qHTS assay to test for compound auto fluorescence at 460 nm (blue) in HEK293 cell free culture (AID 720681)
In short: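 Blue fluorescence (Ex 405/Em 460 nm, triamterene-equivalent) was read immediately after pin transfer of compound or DMSO into medium (DMEM, 10% FBS) without cells.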

[3] = qHTS assay to test for compound auto fluorescence at 535 nm (green) in HEK293 cell free culture (AID 720682)
In short: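 Fluorescein serves as the green reference fluorophore; each compound's intrinsic emission at 535 nm (excitation 485 nm) is reported as an equivalent amount of that dye, measured in serum-containing DMEM without cells.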

[4] = qHTS assay to test for compound auto fluorescence at 590 nm (red) in HEK293 cell free culture (AID 720683); also: potency is read from the fitted curve at half-maximal effect
In short: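 Red-channel autofluorescence of compounds in culture medium (DMEM, 10% FBS), no cells, measured at 540/590 nm. Rose Bengal sodium is the reference fluorophore for equivalence.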

[5] = qHTS assay to test for compound auto fluorescence at 590 nm (red) in HepG2 cell free culture (AID 720684); also: potency is read from the fitted curve at half-maximal effect
In short: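 Steps: dispense MEM/10% FBS medium, no cells; pin compound or DMSO vehicle; read red channel, Ex/Em 540/590 nm. Output given as Rose Bengal sodium equivalents.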

[6] = qHTS assay to test for compound auto fluorescence at 535 nm (green) in HepG2 cell free culture (AID 720686)
[7] = qHTS assay to test for compound auto fluorescence at 460 nm (blue) in HepG2 cells (AID 720687)
In short: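 Blue-channel autofluorescence (Ex/Em 405/460 nm, triamterene-equivalent) was measured after 1 hr compound exposure at 37 C, 5% CO2. Cells were HepG2, plated overnight at 37 C in MEM plus 10% FBS.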

[8] = molecular target: Glucocorticoid receptor (Homo sapiens) (UniProt P04150); experiment: qHTS assay to identify small molecule agonists of the glucocorticoid receptor (GR) signaling pathway (AID 720691; active = well fitted activation curve with a large enough effect in the signal ratio in the repeat runs, not every such curve was filed as active; the % refers to the signal ratio); settings: GR-bla HeLa, beta-lactamase reporter ratio, 18 h; activation: at 62.4 µM (top of the series)
Chain of Glucocorticoid receptor (Homo sapiens) (P04150 whole entry, looked up): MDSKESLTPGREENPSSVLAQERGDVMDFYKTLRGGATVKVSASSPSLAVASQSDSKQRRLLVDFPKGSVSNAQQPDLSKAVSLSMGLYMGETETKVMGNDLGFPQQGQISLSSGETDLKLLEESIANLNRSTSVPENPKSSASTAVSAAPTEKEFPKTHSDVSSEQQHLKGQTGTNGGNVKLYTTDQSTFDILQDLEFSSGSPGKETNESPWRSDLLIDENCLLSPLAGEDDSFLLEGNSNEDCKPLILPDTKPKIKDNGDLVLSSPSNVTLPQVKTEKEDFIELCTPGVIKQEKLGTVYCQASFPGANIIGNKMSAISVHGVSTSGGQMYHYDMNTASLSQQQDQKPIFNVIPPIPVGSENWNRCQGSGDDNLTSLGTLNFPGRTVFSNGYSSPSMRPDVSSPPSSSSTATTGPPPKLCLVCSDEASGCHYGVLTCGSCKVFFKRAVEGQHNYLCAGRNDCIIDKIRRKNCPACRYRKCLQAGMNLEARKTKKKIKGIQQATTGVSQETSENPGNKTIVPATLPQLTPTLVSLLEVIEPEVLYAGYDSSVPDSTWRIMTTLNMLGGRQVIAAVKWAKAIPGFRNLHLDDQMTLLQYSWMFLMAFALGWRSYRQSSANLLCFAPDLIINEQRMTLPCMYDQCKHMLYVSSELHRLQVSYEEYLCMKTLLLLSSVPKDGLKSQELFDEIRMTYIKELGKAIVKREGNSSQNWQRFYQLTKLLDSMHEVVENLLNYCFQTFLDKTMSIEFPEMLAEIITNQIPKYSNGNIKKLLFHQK
In short: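 Fluorescence intensity from LiveBLAzer B/G FRET substrate (2 h, room temperature) reports beta-lactamase expression driven by the glucocorticoid response element in GR-bla HeLa cells after 18 h compound exposure at 37 C.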

[9] = molecular target: Glucocorticoid receptor (Homo sapiens) (UniProt P04150); experiment: qHTS assay to identify small molecule antagonists of the glucocorticoid receptor (GR) signaling pathway (AID 720692; active = well fitted inhibition curve with a large enough effect in the signal ratio in the repeat runs, not every such curve was filed as active; the % refers to the signal ratio)
In short: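 HeLa GR-bla cells; cmpd + dex 5 nM final, 18 h 37 C; LiveBLAzer B/G FRET substrate 2 h RT; fluorescence intensity read. Antagonist mode, qHTS.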

[10] = qHTS assay to identify small molecule antagonists of the glucocorticoid receptor (GR) signaling pathway - cell viability counter screen (AID 720693); also: nearly all actives have a fitted effect of over 55% in size; also: potency is read from the fitted curve at half-maximal effect
[11] = qHTS assay for identifying genotoxic compounds that show differential cytotoxicity against isogenic chicken DT40 cell lines with known DNA damage response pathways - wild type cell line (AID 743012); also: nearly all actives have a fitted effect of over 60% in size; also: potency is read from the fitted curve at half-maximal effect
In short: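 Wild type DT40, 300 cells/well, ~0.5 h settle at 37 C/5% CO2; compounds in DMSO added by pintool; 40 h at 37 C/5% CO2; CellTiter-Glo, 30 min RT; luminescence.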

[12] = qHTS assay for identifying genotoxic compounds that show differential cytotoxicity against isogenic chicken DT40 cell lines with known DNA damage response pathways - Rev3 mutant cell line (AID 743014); also: nearly all actives have a fitted effect of over 55% in size; also: potency is read from the fitted curve at half-maximal effect
[13] = qHTS assay for identifying genotoxic compounds that show differential cytotoxicity against isogenic chicken DT40 cell lines with known DNA damage response pathways - Rad54/Ku70 mutant cell line (AID 743015); also: nearly all actives have a fitted effect of over 60% in size; also: potency is read from the fitted curve at half-maximal effect
[14] = qHTS assay to identify small molecule antagonists of the androgen receptor (AR) signaling pathway - cell viability counter screen (AID 743033; also: nearly all actives have a fitted effect of over 45% in size)
[15] = qHTS assay to identify small molecule antagonists of the androgen receptor (AR) signaling pathway using the MDA cell line - cell viability counter screen (AID 743041; also: nearly all actives have a fitted effect of over 45% in size; also: potency is read from the fitted curve at half-maximal effect)
In short: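 Cells were plated at 3,000 per well and left 5 h. Compounds in DMSO were then pinned in, followed by R1881. After 16 h at 37C, CellTiter-Fluor fluorescence gave viability.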

[16] = qHTS assay to test for compound auto fluorescence at 460 nm (blue) in HepG2 cell free culture (AID 720685)
In short: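 Compound (23 nL) or DMSO pinned into cell-free MEM with 10% FBS; blue fluorescence read at 405/460 nm excitation/emission, expressed as auto-fluorescence equivalency to triamterene.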

[17] = molecular target: Androgen receptor (Homo sapiens) (UniProt P10275); experiment: qHTS assay to identify small molecule agonists of the androgen receptor (AR) signaling pathway (AID 743036; active = well fitted activation curve with a large enough effect in the signal ratio in the repeat runs, with a control signal flat, not every such curve was filed as active; the % refers to the signal ratio)
Chain of Androgen receptor (Homo sapiens) (P10275 whole entry, looked up): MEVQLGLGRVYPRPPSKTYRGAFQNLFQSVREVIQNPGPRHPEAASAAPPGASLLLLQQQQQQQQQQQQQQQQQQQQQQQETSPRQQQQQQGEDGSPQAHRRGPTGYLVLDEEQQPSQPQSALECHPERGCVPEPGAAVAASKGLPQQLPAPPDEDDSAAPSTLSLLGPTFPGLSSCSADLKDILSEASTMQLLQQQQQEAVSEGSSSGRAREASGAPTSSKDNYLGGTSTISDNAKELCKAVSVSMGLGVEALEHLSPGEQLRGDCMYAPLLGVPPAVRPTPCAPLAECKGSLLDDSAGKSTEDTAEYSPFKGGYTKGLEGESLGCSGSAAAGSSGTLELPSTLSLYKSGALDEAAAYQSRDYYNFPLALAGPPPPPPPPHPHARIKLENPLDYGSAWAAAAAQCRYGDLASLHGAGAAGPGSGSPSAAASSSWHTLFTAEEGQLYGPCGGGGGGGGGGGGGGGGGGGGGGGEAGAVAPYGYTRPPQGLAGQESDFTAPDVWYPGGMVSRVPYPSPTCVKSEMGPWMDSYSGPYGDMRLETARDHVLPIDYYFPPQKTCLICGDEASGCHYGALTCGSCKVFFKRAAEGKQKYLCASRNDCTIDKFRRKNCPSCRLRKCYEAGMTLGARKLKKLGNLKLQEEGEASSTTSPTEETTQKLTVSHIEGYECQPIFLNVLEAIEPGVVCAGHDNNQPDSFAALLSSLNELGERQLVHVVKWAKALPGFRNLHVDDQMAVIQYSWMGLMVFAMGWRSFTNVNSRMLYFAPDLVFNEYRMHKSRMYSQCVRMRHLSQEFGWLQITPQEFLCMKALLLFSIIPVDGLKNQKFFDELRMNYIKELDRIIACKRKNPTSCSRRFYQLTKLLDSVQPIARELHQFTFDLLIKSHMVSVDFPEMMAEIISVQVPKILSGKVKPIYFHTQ
In short: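 Fluorescence from a beta-lactamase FRET substrate served as read-out in AR-UAS-bla GripTite HEK293 cells. Cells were treated with DMSO-dissolved compounds for 16 h at 37C, then with LiveBLAzer B/G substrate for 2 h at room temperature.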

[18] = molecular target: Androgen receptor (Homo sapiens) (UniProt P10275); experiment: qHTS assay to identify small molecule agonists of the androgen receptor (AR) signaling pathway using the MDA cell line (AID 743040; also: nearly all actives have a fitted effect of over 20% in size; also: potency is read from the fitted curve at half-maximal effect)
In short: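 Cells plated, 5 h at 37C/0% CO2; compound or DMSO pinned; 16 h at 37C; ONE-Glo added; luminescence measured after 30 min at room temperature. Reporter line: MDA-kb2 with MMTV-luciferase responsive to AR and GR.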

[19] = molecular target: Androgen receptor (Homo sapiens) (UniProt P10275); experiment: qHTS assay to identify small molecule antagonists of the androgen receptor (AR) signaling pathway using the MDA cell line (AID 743042; also: nearly all actives have a fitted effect of over 55% in size)
In short: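 Antagonist mode: compounds plus R1881 agonist added to MDA-kb2 AR-luc cells, incubated 16 h at 37C. Luciferase reporter luminescence quantified, with multiplexed CellTiter-Fluor readout for cell viability.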

[20] = molecular target: Androgen receptor (Homo sapiens) (UniProt P10275); experiment: qHTS assay to identify small molecule antagonists of the androgen receptor (AR) signaling pathway (AID 743035; active = well fitted inhibition curve with a large enough effect in the signal ratio in the repeat runs, not every such curve was filed as active; the % refers to the signal ratio)
In short: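 Fluorescence from a beta-lactamase FRET substrate (LiveBLAzer B/G, 2 h, room temperature) measured inhibition of R1881-stimulated signaling in GeneBLAzer AR-UAS-bla HEK293 cells exposed to compound for 16 h at 37C.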

Measured: Potency
Tags tell the direction and shape of the fitted curve or compound fluorescence and quenching.

CC1(C)S[C@@H]2[C@H](NC(=O)C(C(=O)O)c3ccsc3)C(=O)N2[C@H]1C(=O)O (some centres not stated)
inactive: [1] | [2] | [3] | [4] | [5] | [6] | [7] | [8] | [9] | [10] | [11] | [12] | [13] | [14] | [15]

CC(NNC(=O)c1ccccc1)c1ccccc1 (configuration not stated)
inactive: [1] | [2] | [3] | [4] | [5] | [16] | [6] | [7] | [10] | [12] | [13] | [14] | [17] | [18] | [15] | [19]

NCCC[C@H](N)C(=O)O
inactive: [1] | [2] | [3] | [4] | [5] | [16] | [6] | [7] | [10] | [14] | [15]

CC[C@@H](C(=O)[C@@H](C)[C@@H](O)[C@H](C)[C@@H]1O[C@@H]([C@@H](CC)C(=O)O)CC[C@@H]1C)[C@H]1O[C@]2(C=C[C@@H](O)[C@]3(CC[C@@](C)([C@H]4CC[C@](O)(CC)[C@H](C)O4)O3)O2)[C@H](C)C[C@@H]1C
active: [11] 1.5 µM | [12] 0.944 µM | [13] 1.19 µM
inactive: [1] | [2] | [3] | [4] | [5] | [16] | [6] | [7]

CC[C@H](C)[C@H]1O[C@]2(CC[C@@H]1C)C[C@@H]1C[C@@H](C/C=C(\C)[C@@H](O[C@H]3C[C@H](OC)[C@@H](O[C@H]4C[C@H](OC)[C@@H](O)[C@H](C)O4)[C@H](C)O3)[C@@H](C)/C=C/C=C3\CO[C@@H]4[C@H](O)C(C)=C[C@@H](C(=O)O1)[C@]34O)O2
inactive: [1] | [2] | [3] | [4] | [5] | [16] | [6] | [7] | [20] | [18] | [15] | [19]
active: [10] 6.01 µM | [11] 3.76 µM | [13] 7.5 µM

CC[N+](C)(C)Cc1ccccc1Br
inactive: [1] | [2] | [3] | [4] | [5] | [6] | [7] | [8] | [9] | [10] | [11] | [12] | [13] | [14] | [18] | [15] | [19]

OCC(S)CS (configuration not stated)
active: [11] 16.8 µM | [12] 18.8 µM | [13] 8.41 µM
inactive: [1] | [2] | [3] | [4] | [5] | [16] | [6] | [7] | [14] | [20] | [18]

CC(=O)N[C@@H](C=O)[C@@H](O)[C@H](O)[C@H](O)CO
inactive: [1] | [2] | [3] | [4] | [5] | [16] | [6] | [7] | [10] | [11] | [13] | [15]

O=S(=O)(O)CCCS(=O)(=O)O
inactive: [1] | [2] | [3] | [4] | [5] | [16] | [6] | [7] | [10] | [11] | [13] | [15]

CCCCCCCC(=O)CC[C@@H]1[C@@H](C/C=C\CCCC(=O)OC(C)C)[C@@H](O)C[C@H]1O
inactive: [1] | [2] | [3] | [4] | [5] | [16] | [6] | [7] | [15]
active: [11] 8.41 µM | [12] 21.1 µM | [13] 13.3 µM

CO[C@H]1C[C@H](O[C@H]2[C@H](C)[C@@H](O[C@@H]3O[C@H](C)C[C@H](N(C)C)[C@H]3OC(C)=O)[C@@H](C)C[C@]3(CO3)C(=O)[C@H](C)[C@@H](OC(C)=O)[C@@H](C)[C@@H](C)OC(=O)[C@@H]2C)O[C@@H](C)[C@@H]1OC(C)=O
inactive: [1] | [2] | [3] | [4] | [5] | [16] | [6] | [7] | [10] | [11] | [13] | [17] | [18] | [15] | [19]

CCCCCCCCCCCCCCCCOCCOCCOCCOCCOCCOCCOCCOCCOCCOCCOCCOCCOCCOCCOCCOCCOCCOCCOCCOCCO
active: [10] 13.4 µM | [11] 2.37 µM | [13] 29.8 µM | [15] 29.8 µM
inactive: [1] | [2] | [3] | [4] | [5] | [16] | [6] | [7]

O=C1O[C@H]2[C@H](O)[C@@H]1OC(O)[C@H]2O (some centres not stated)
inactive: [1] | [2] | [3] | [4] | [5] | [6] | [7] | [8] | [9] | [10] | [11] | [12] | [13] | [14] | [15]

O=C(O)c1c(Cl)c(Cl)c(Cl)c(Cl)c1-c1c2cc(I)c(=O)c(I)c-2oc2c(I)c(O)c(I)cc12
active: [4] 11.2 µM [fluorescent] | [5] 11.2 µM [fluorescent] | [18] 13.3 µM | [15] 24.8 µM
inactive: [1] | [2] | [3] | [16] | [6] | [7] | [10] | [12] | [14] | [17] | [19]
